# Rows were chosen to be rich in hits. Some 21% of all compounds tested hit in one or more screens of this group.
# TDP1 cell noCPT = qHTS for Inhibitors of human tyrosyl-DNA phosphodiesterase 1 (TDP1): qHTS in cells in absence of CPT; Potency, µM (titrated, usually from 46.2 µM), for inactives: at the highest dose activity change, negative = growth inhibition, most hits filed as inhibitors; DT40 Tdp1-/- hTDP1 cells, no CPT, ATP luminescence, 48 h; hit rate 15% among 420,000; AID 686978, 2013; note: potency is the fitted concentration of half-maximal effect; nearly all actives have a fitted effect of over 55% in size
#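 Growth kinetics read by CellTiter-Glo luminescence after ≥48 hr at 37 °C. Cells: DT40 Tdp1-/- stably carrying human TDP1, 400 per well, compound exposure in the absence of CPT (DMSO vehicle).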
# RORgamma inh = blocks mouse ROR gamma transcriptional activity | P51450 | Drosophila S2 Gal4-RORgamma UAS-luciferase reporter, 20 h | Potency, µM (highest dose often 53.6 µM), for the others: top-dose activity change, negative = inhibition, hits mostly inhibitors | hit rate 5.4% among 310,000 | AID 2551; note: potency is the fitted concentration of half-maximal effect; nearly all actives have a fitted effect of over 60% in size
# Target sequence (P51450 whole entry, looked up, the tested form may be a part): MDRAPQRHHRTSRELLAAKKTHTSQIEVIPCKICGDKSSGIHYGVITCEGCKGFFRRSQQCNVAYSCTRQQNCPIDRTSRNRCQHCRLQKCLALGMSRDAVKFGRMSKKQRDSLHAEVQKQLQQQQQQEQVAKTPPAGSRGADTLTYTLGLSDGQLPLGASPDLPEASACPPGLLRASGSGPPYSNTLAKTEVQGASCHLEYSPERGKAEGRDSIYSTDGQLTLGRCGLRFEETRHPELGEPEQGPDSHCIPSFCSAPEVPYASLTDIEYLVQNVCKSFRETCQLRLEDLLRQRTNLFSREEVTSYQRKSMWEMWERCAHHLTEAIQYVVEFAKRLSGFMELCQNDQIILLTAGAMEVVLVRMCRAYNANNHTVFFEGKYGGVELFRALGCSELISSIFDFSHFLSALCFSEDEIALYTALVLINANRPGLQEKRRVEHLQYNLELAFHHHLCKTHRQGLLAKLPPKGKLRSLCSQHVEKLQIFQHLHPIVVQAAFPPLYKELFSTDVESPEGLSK
#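 Stable Schneider cell line, Gal4 DNA-binding domain fused to ROR gamma, UAS-luciferase. Cmpd 1 hr RT → CuSO4 700 uM final → 20 hr RT → luciferase reagent 10 min → luminescence.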
# ELG1 DNA repair = ELG1-dependent DNA repair inhibition. hit rate 2.3% among 330,000. Potency, µM (highest dose often 46.1 µM), inactives show top-dose activity change, negative = inhibition, usual class: inhibitors. HEK293T ELG1-luciferase reporter, luminescence, 16 h; DNA damage induced by 5-fluorouridine. AID 504467; note: potency is the fitted concentration of half-maximal effect; nearly all actives have a fitted effect of over 55% in size
#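 DMSO vehicle served as the neutral condition. Each well held 2,000 cells given 5-fluorouridine plus compound; after 16 hr at 37 °C/5% CO2, ONE-Glo was added and luciferase measured 30 min later.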
# DT40 TDP1 CPT = growth inhibition of DT40 Tdp1-/-;hTDP1 cells with camptothecin (screen for TDP1 inhibitors); hit rate 12% among 420,000; Potency, µM (titrated, usually from 46.2 µM), inactives show at the highest dose activity change, negative = growth inhibition, usual class: inhibitors; AID 686979; chicken DT40 Tdp1-/-;hTDP1 cells + 20 nM CPT, ATP luminescence, 48 h; note: potency is the fitted concentration of half-maximal effect; nearly all actives have a fitted effect of over 55% in size
#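 Chicken DT40 Tdp1-/- cells stably complemented with human TDP1 were seeded at 400 cells/well in medium containing 20 nM camptothecin, exposed to pin-transferred compounds, and grown at 37 °C for at least 48 hr. Viability was read as ATP luminescence.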
# IL1B secr inh = inflammasome signaling inhibition, IL-1 beta readout; hit rate 4.7% among 360,000; activity change, % at 57.5 µM; THP-1 LPS/ATP IL-1B secretion, AlphaLISA, 16 h; hits give low values; AID 743279; in the data active = activity change below about -50%; inconclusive = mostly about -30% to -49%
#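 Secreted IL-1B measured by AlphaLISA bead assay after 16 h compound exposure of THP-1 cells; compounds (final up to 57.5 uM) added 1 h before LPS (250 ng/mL) and ATP (1.25 mM) stimulation; lower signal means less secretion.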
# VP16 counter = counter-screen for ROR gamma inhibitors: Gal4-VP16 reporter; Drosophila S2 Gal4-VP16 UAS-luciferase, luminescence, 20 h; Potency, µM (doses to about 53.6 µM), inactives show at the top dose activity, negative = inhibition, most hits filed as inhibitors; hit rate 3.5% among 310,000; AID 2546;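 note: Gal4-VP16 expression switched on by copper sulfate through the metallothionein promoter; potency is the fitted concentration of half-maximal effect; nearly all actives have a fitted effect of over 50% in size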
# Starred values were filed as active, the others as inactive; ? = inconclusive; nt = no result shown; ! = not active in a repeat; [ ] = dose if it differs, or a comment. Unless noted, calls come from the whole dose curve; as a rule, active = well fitted curve in the direction sought with a large enough effect; inconclusive = small, poorly fitted or top-dose-only effect, or another doubt; inactive = no such curve, though single readings can be large; an effect the other way counts as inactive or inconclusive. % is set by controls: 0 for no effect and ±100 for the full control effect.
SMILES,TDP1 cell noCPT,RORgamma inh,ELG1 DNA repair,DT40 TDP1 CPT,IL1B secr inh,VP16 counter
Cc1cc(C)c(NC(=O)CSc2nc3ccccc3c(=O)n2CCCN2CCOCC2)c(C)c1,?,nt,-6%,?,?,nt
CCCc1[nH]n(-c2nc3ccccc3s2)c(=O)c1C=NCCCN(CC)CC,2%,20µM*,?,-7%,15,-19%
Cc1ccc(C(=O)NC(=S)Nc2ccc(N3CCOCC3)cc2)c(C)c1,23µM*,2.5µM*,-21%,-1%,2,25µM*
C/C(CC(=O)Nc1ccc(N(C)C)cc1)=N\NC(=O)c1ccccn1,15µM*,?,?,?,-15,?
Cc1noc(C)c1C(=O)N1CCC[C@@]2(CCN(Cc3nccs3)C2)C1,-14%,4%,nt,-3%,nt,1%
COc1cc(OC)c(C(=O)NC2CCCc3ccccc32)cc1OC (configuration not stated),?,24%,?,?,14,6%
CC(=O)c1ccc(Nc2cc(C)nc3c(C)cccc23)cc1,1.3µM*,?,?,1.3µM*,-7,?
CCOC(=O)c1c(NC(=O)Nc2ccc(F)cc2)sc2c1CCN(C)C2,-12%,4%,-3%,-10%,-28,-7%
CCCCOc1ccccc1NC(=O)C=C(C)C,-10%,-2%,0%,-24%,6,-3%
CCOC(=O)C1CCN(CC(=O)Nc2cc(S(=O)(=O)N3CCOCC3)ccc2C)CC1,-20%,-31%,?,13%,-17,3%
CC(C)CN(C)C(=O)CCc1nnc(Cc2cccc(C(F)(F)F)c2)o1,3%,11%,?,3%,9,-11%
CCCCC(=O)Nc1ccc(NC(=S)NC(=O)c2ccco2)cc1OC,-3%,10%,-7%,13%,-2,0%
C/C=C/C=C\C(=O)Nc1cccc(C2=NOC3(C2)C[C@@H](C(N)=O)N(C(=O)c2cc([N+](=O)[O-])cc([N+](=O)[O-])c2C)C3)c1 (some centres not stated),?,-13%,-16%,16µM*,-15,0%
Cc1nc([N+](=O)[O-])c(Br)n1CC(=O)c1ccc(Br)cc1,8.2µM*,11µM*,0%,7.3µM*,-84*,?
FC(F)(F)c1ccc(NC(=S)NC2CCCCC2)cc1,18µM*,4.5µM*,-2%,?,-100*,?
Cc1ccc(S(=O)(=O)c2nc(S(C)(=O)=O)sc2N2CCCCC2C)cc1 (configuration not stated),?,11%,?,?,-83*,4%
CC(C)c1ccc(NC(=O)CCS(=O)(=O)c2ccc(Br)s2)cc1,16µM*,nt,nt,18µM*,nt,nt
CCOC(=O)C1CCN(S(=O)(=O)c2ccc3c(c2)NC(=O)C(C)C(=O)N3)CC1 (configuration not stated),23µM*!,-5%,-1%,-12%,41,-2%
CN1C(C(=O)Nc2ccccn2)C(=O)c2sc(Cl)cc2S1(=O)=O (configuration not stated),8%,1%[10 µM],nt,7%,nt,-5%
CC(C)[C@@H](CC(=O)N[C@@H]1CCNC[C@H]1C(=O)N[C@H](CC(=O)N[C@@H](CCC(=O)O)CC(=O)O)Cc1ccccc1)NC(=O)C[C@H](CO)NC(=O)[C@@H]1CCCC[C@H]1N,nt,-3%,nt,nt,nt,-1%

# Assay outcomes (PubChem)
